This is one part of a sample in which hits are shown more often than they occur.
Methyltransferases – Primary Screen for Target Class Profiling of Small Molecule Inhibitors of Methyltransferases | calls only at 40 µM | 3.9% of 25,000 active | purified enzyme, MTase-Glo SAH luminescence; active compounds read low; call rule not given here
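Each enzyme was assayed with SAM and its substrate. SAH formation detected by MTase-Glo luminescence; single-point 40 uM screen[…].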
MTase-Glo ctr – inhibits MTase-Glo coupling enzymes without methyltransferase; shares compounds with Methyltransferases; Potency, µM (doses to about 57.3 µM), without a hit: at the highest dose activity change, negative = inhibition, usual class: inhibitors; MTase-Glo coupled enzymes, SAH conversion luminescence, no MTase; 6% of 180 active; active means well fitted inhibition curve with a large enough effect; further: potency means the concentration at half of the fitted maximal effect
Starred values were filed as active, the others as inactive; i = inactive; + = active, no number; [ ] = remark or other dose. On the % scale 0 is the no-effect control and ±100 the full control effect.

SMILES	Methyltransferases	others
COC(=O)c1cccc(NC(=O)N2Cc3c(sc4c3CCCC4)-n3cccc3C2c2cccc(F)c2)c1 (stereo not given)	i
Cc1ccc(CCNC(=O)C2CCN(c3cc(C(F)(F)F)ncn3)CC2)cc1	i
CC(C)OCCCn1c(=O)c2ccccc2n2c(SCc3ccc(Cl)cc3)nnc12	i
Cc1noc2c(N3CCOCC3)cc(-c3cccs3)nc12	+	MTase-Glo ctr=2%[85.7 µM]
CCc1ccc(S(=O)(=O)c2nnn3c2nc(NCc2ccccc2)c2ccccc23)cc1	i
COc1ccc(OC)c(N2C(=O)c3cc4occc4n3CC2(C)C(=O)NC2CCCCCC2)c1 (stereo not given)	i
Cc1cccc(-c2n[nH]n3c2nc(=O)c2ccc(C(=O)N4CCN(c5cc(C)ccc5C)CC4)cc23)c1	i
Cc1ccc(NC(=O)CSc2nnc3n(CC(C)C)c(=O)c4ccc(C(=O)NC(C)C)cc4n23)c(C)c1	i
Cc1c(Cl)cccc1N1C(=O)c2cc3ccccc3n2CC1(C)C(=O)NC1CCCC1 (stereo not given)	i
COc1cccc(-c2cccc(C(=O)N3C[C@H](CO)C[C@H](CN(C)C)C3)c2)c1	+	MTase-Glo ctr=-2%
CN1CCC(N2C[C@@H]3C[C@H]2C(=O)N(CC2CC2)c2ccccc2O3)CC1	+	MTase-Glo ctr=-5%[85.7 µM]
Cc1ccc(NC(=O)Cn2c(=O)oc3cc(S(=O)(=O)NCc4ccccc4)ccc32)cc1C	i
CCOc1ccccc1CNC(=O)c1cc2n(n1)CC(C)(C(=O)NCc1ccc(F)cc1)N(C)C2=O (stereo not given)	i
CCc1cccc(NC(=O)c2cc3n(n2)CC(C)(C(=O)NC2CCCC2)N(CC)C3=O)c1 (stereo not given)	i
Cc1cccc(-c2n[nH]n3c2nc(=O)c2ccc(C(=O)NCc4ccc(Cl)cc4)cc23)c1	i
COc1ccc(N2C(=O)c3cc4sccc4n3CC2(C)C(=O)NC2CCCC(C)C2C)cc1OC (stereo not given)	i

Assay outcomes as filed in PubChem.
